Assay [1] concerns the target Insulin-degrading enzyme (Homo sapiens) (UniProt P14735). The assay can be described thus: human IDE inhibitors in live cells, confirmation, fluorescence polarization, HEK cells, FAbetaB substrate (AID 435028;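 active = mean inhibition across triplicate wells above the cutoff set by the earlier primary insulin-degrading enzyme screen, cut at about 16% in these data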;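 also: 0% = DMSO wells and 100% = 60 µM reference IDE inhibitor Ii1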). To be noted: FAbetaB cleavage, at 5.59 µM, active compounds read high. A general note: Polarisation of emitted light reports the rotation of a fluorescent probe.
Assay [2] in a line: cytotoxicity in HEK cells, cytotoxicity control for IDE inhibitor project, cell-based, luminescence (AID 449730; in the data active = inhibition above about 22%;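 also: 0% = vehicle wells and 100% = reference cytotoxic drug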). The conditions noted are these: HEK293 cytotoxicity, ATP luminescence; at 5.59 µM; active compounds read high.
For assay [3], the target named is Toll-like receptor 9 (Homo sapiens) (UniProt Q9NR96). The assay can be described thus: TLR9-MyD88 association inhibitors, retest, confirmation, cell-based, CHO, BLA complementation, fluorescence, triplicate (AID 540250;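 active = mean inhibition across three repeats above about 21% taken from the earlier screen, limit read from the data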;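 also: blue over green emission ratio reports constitutive TLR9 MyD88 association via BLA complementation; 0% = DMSO vehicle wells and 100% = clavulanate BLA inhibitor wells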). The conditions noted are these: CCF4 FRET ratio, at 4.98 µM, active compounds read high.
Assay [4] is described as follows: beta-lactamase reporter inhibitors in CHO cells, artefact control for TLR9-MyD88 binding inhibitor project, cell-based, fluorescence (AID 540251;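 active = mean inhibition above a 50% cutoff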;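 also: counterscreen of TLR9-MyD88 hits on CMV-driven BLA in CHO-K1 cells; 0% = DMSO alone and 100% = clavulanate blocking BLA; higher means less blue over green ratio so more BLA blockade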). To be noted: CHO-BLA cells, CCF4 FRET ratio, at 4.98 µM, active compounds read high.
The nature of assay [5]: CHO cell viability loss – luminescence, single concentration, cytotoxicity control for TLR9-MyD88 binding inhibitor project (AID 588336; in the data active = inhibition above about 11%). To be noted: TLR9-MyD88 CHO cells cytotoxicity, at 4.98 µM, active compounds read high.
Assay [6] deals with Receptor-interacting serine/threonine-protein kinase 2 (Homo sapiens) (UniProt O43353). Put plainly: NOD2-RIPK2 binding disruptors, retest, confirmation, fluorescence, CHO cells, BLA complementation, triplicate (AID 624370;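 active = mean inhibition across replicates above a set limit taken from the earlier primary screen, cut at about 21% in these data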;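 also: 0% = DMSO-only wells and the high end = clavulanate BLA-blocked wells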). To be noted: CCF4 FRET, at 4.98 µM, active compounds read high.
Assay [7] in a line: beta-lactamase reporter inhibitors in CHO cells, confirmation, artefact control for NOD2-RIPK2 interaction inhibitor project, cell-based, CHO-K1 CMV-bla, CCF4 FRET, fluorescence (AID 624371;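 active = mean inhibition above the low-control mean inhibition plus three low-control SD, cut at about 11% in these data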;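 also: 0% = DMSO only wells and 100% = clavulanate high control wells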). To be noted: CCF4 FRET ratio, counterscreen, at 4.98 µM, active compounds read high. Background: The purpose of a counterscreen is to sort out artefacts and off-target activity.
Assay [8] has as its target Platelet-activating factor acetylhydrolase (Homo sapiens) (UniProt Q13093). The assay can be described thus: pPAFAH (PLA2G7) enzyme inhibitors, confirmation, biochemical, fluorescence polarization, human (AID 463230;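 active = mean inhibition of the triplicate above the hit cutoff set for the earlier primary screen, cut at about 25% in these data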;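 also: 0% = enzyme with DMSO and 100% = wells lacking pPAFAH enzyme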). The conditions noted are these: recombinant pPAFAH, FP-Rh probe fluorescence polarization; at 3.39 µM; active compounds read high.
The target in assay [9] is Serine protease HTRA1 (Homo sapiens) (UniProt Q92743). The assay can be described thus: HTRA1 protease inhibitors, retest, confirmation, biochemical, fluorescence polarization (AID 540248;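 active = mean inhibition over three repeats above a set limit taken from the earlier primary screen, cut at about 37% in these data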;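 also: 0% = HTRA1 with DMSO and 100% = wells lacking HTRA1; inhibitors block probe binding so polarization drops and inhibition rises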). To be noted: recombinant HTRA1, FP-rhodamine activity-based probe, at 5.96 µM, active compounds read high.
The target in assay [10] is Protein-arginine deiminase type-4 (Homo sapiens) (UniProt Q9UM07). The assay can be described thus: human PAD4 inhibitors, confirmation, biochemical, fluorescence polarization (AID 488796).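 Also: inhibitors block active-site labeling by the probe so polarization falls; 0% = PAD4 with probe and DMSO and 100% = probe without PAD4 enzyme.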 The conditions noted are these: recombinant PAD4, RCA probe fluorescence polarization; at 6.36 µM; active compounds read high.
Assay [11] concerns the target (Lyso)-N-acylphosphatidylethanolamine lipase (Mus musculus) (UniProt Q8VD66). The assay can be described thus: ABHD4 inhibitors, retest, confirmation, biochemical, fluorescence polarization, mouse (AID 720658;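 active = mean inhibition across replicates above the hit cutoff set in the primary screen, cut at about 30% in these data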;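 also: 0% = wild-type ABHD4 with DMSO and 100% = catalytically dead S159A mutant with DMSO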). To be noted: purified mABHD4, FP-Rh probe fluorescence polarization; at 8.92 µM; active compounds read high.
For assay [12], the system named is DAF-12 nuclear receptor (Heterodera glycines), GAL4-LBD fusion. The assay can be described thus: H. glycines DAF-12 receptor agonists, confirmation, cell-based, luminescence, HEK293, GAL4-LBD fusion (AID 743050;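 active = mean activation over triplicate wells above the hit cutoff derived from the earlier primary screen, cut at about 11% in these data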;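 also: 0% = DMSO low control and 100% = 2 mM sodium butyrate high control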). The conditions noted are these: HEK293 GAL4-hgDAF12 luciferase reporter, agonist mode; at 6.8 µM; active compounds read high; percent of butyrate response.
Assay [13] addresses Oxysterols receptor LXR-beta (Homo sapiens) (UniProt P55055). The assay can be described thus: LXR agonists, Gal4 luciferase reporter, confirmation, counter-screen for hgDAF-12 agonist project, cell-based, luminescence, HEK293, H. glycines campaign (AID 743051;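 active = mean activation of the triplicate above a set limit carried over from the primary screen, none filed active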). To be noted: 24 h, at 6.8 µM, active compounds read high.
Assay [14] concerns transactivating tegument protein VP16 (Human herpesvirus 1). The assay can be described thus: VP16 transactivation reporter inhibitors, counter-screen for SRC2 inhibitor project, cell-based, luminescence, single concentration (AID 652007; in the data active = inhibition above about 36%). To be noted: cell-based VP16 transactivation luciferase reporter, at 8.9 µM, active compounds read high.
For assay [15], the target named is Nuclear receptor coactivator 2 (Homo sapiens) (UniProt Q15596). The assay can be described thus: SRC2 coactivator transcriptional activity inhibitors, confirmation, cell-based, luminescence, HEK293, triplicate (AID 652008;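 active = mean inhibition above 46.5%, the solvent-only control mean plus 3 SD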;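 also: 0% = DMSO-treated cells and 100% = Gossypol at 36 µM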). The conditions noted are these: HEK293 GAL4-SRC2 luciferase reporter, at 8.9 µM, active compounds read high. Background: Reporter assays use an easily measured gene product as a stand-in for the process of interest.

The nature of assay [16]: compounds interfering with TAMRA-BSA probe, counter-screen for TCR-CD3 interaction inhibitor project, biochemical, fluorescence, TAMRA-labeled BSA (AID 652035; in the data active = inhibition above about 23%;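 also: 0% = buffer low control and 100% = reference high control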). The conditions noted are these: TAMRA-labeled BSA probe fluorescence counterscreen; at 9.4 µM; active compounds read high.
The subject of assay [17] is T-cell receptor (TCR)-CD3 interaction, human. Put plainly: TCR-CD3 interaction inhibitors, retest, confirmation, biochemical, fluorescence, TAMRA-labeled TCR probe (AID 652036; in the data active = inhibition above about 19%). To be noted: TAMRA-labeled TCR probe fluorescence binding assay; at 9.4 µM; active compounds read high.
The nature of assay [18]: growth loss of phage-infected E. coli expressing H. pylori AddAB, confirmation, AddAB inhibitor project, absorbance, E. coli V3065, T4 phage, triplicate (AID 488942;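 active = mean inhibition above a set limit taken from the earlier primary screen, cut at about 13% in these data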;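 also: higher means less bacterial growth since AddAB block lets phage replicate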). To be noted: OD, at 11.9 µM, active compounds read high, T4 phage with gene 2 nonsense mutations.
A short description of assay [19]: growth loss of RecBCD+ E. coli with mutant T4 phage, counter-screen for AddAB inhibitor project, absorbance, V66 E. coli (AID 488955;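 active = mean inhibition above the mean of solvent-only control wells plus 3 SD, cut at about 4% in these data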;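 also: optical density read after an 18 h incubation at 37 °C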). The conditions noted are these: OD growth, at 11.9 µM, active compounds read high.
A short description of assay [20]: bacterial viability inhibition counter-screen, confirmation, counter-screen for AddAB inhibitor project, absorbance (AID 488956; in the data active = inhibition above about 25%). The conditions noted are these: absorbance (AddAB counterscreen), at 11.9 µM, active compounds read high.
Assay [21] can be described thus: StAR promoter reporter inhibitors, counter-screen for LRH-1 inverse agonist project, cell-based, luminescence, high throughput (AID 651611; in the data active = inhibition above about 28%). The conditions noted are these: StAR promoter luciferase reporter counterscreen, at 3.6 µM, active compounds read high.
Assay [22] has as its target Nuclear receptor subfamily 5 group A member 2 (Homo sapiens) (UniProt O00482). The assay can be described thus: LRH-1 (NR5A2) inverse agonists, retest, confirmation, cell-based, luminescence (AID 651613; in the data active = inhibition above about 42%;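 also: HEK293T cells co-transfected with LRH-1 and StAR promoter luciferase reporter; 0% = vehicle wells and 100% = parental cells lacking receptor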). To be noted: cell-based LRH-1 luciferase reporter, inverse agonism; at 3.6 µM; active compounds read high.
The target in assay [23] is Steroidogenic factor 1 (Homo sapiens) (UniProt Q13285). Put plainly: SF1 (NR5A1) inverse agonists, counter-screen for LRH-1 inverse agonist project, cell-based, luminescence, high throughput (AID 651614; in the data active = inhibition above about 44%;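 also: cells cotransfected with StAR promoter reporter and SF1 expression vector; 0% = vehicle on cells with receptor and 100% = vehicle on cells lacking receptor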). To be noted: cell-based SF1 luciferase reporter, at 3.6 µM, active compounds read high.
Assay [24] is described as follows: VP16 transactivation reporter inhibitors, counter-screen for LRH-1 inverse agonist project, cell-based, luminescence, high throughput (AID 651615; in the data active = inhibition above about 33%). The conditions noted are these: Gal4-VP16 luciferase reporter cells, at 3.6 µM, active compounds read high.

Structures are written as SMILES. Values without a mark were called inactive. The list shows a part of the results. Activity calls are given as the source filed them.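 The calls were made as follows, unless noted: active = mean inhibition across replicates above the hit cutoff set by the earlier primary screen (cut at about 15% in these data); inactive = the rest.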

This passage reports inhibition and activation results from PubChem BioAssay.

For orientation: inhibition means the drop in the measured response relative to a control, in per cent.

Sequence of Platelet-activating factor acetylhydrolase (Homo sapiens) (Q13093 whole entry, looked up): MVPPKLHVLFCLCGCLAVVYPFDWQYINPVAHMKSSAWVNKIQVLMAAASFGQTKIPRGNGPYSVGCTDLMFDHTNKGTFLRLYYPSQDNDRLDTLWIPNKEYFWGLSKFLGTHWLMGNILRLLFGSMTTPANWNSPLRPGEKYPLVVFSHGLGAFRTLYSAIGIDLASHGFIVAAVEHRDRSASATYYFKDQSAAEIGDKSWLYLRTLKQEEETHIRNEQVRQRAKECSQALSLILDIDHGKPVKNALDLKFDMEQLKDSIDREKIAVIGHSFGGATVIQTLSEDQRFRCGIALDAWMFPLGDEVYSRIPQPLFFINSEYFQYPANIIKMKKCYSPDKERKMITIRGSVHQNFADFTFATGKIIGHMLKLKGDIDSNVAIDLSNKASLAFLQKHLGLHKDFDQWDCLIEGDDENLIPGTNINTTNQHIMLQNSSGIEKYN
Sequence of (Lyso)-N-acylphosphatidylethanolamine lipase (Mus musculus) (Q8VD66 whole entry, looked up, the tested form may be a part): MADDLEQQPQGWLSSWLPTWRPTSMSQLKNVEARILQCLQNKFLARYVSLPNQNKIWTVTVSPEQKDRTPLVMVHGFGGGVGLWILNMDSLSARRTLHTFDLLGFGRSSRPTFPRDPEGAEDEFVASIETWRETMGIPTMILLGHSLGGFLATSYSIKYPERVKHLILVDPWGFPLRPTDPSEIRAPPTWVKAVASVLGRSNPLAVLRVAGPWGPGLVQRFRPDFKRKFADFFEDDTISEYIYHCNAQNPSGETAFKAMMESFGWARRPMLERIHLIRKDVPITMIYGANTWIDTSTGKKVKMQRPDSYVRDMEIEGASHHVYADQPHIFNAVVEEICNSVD
Sequence of Protein-arginine deiminase type-4 (Homo sapiens) (Q9UM07 whole entry, looked up): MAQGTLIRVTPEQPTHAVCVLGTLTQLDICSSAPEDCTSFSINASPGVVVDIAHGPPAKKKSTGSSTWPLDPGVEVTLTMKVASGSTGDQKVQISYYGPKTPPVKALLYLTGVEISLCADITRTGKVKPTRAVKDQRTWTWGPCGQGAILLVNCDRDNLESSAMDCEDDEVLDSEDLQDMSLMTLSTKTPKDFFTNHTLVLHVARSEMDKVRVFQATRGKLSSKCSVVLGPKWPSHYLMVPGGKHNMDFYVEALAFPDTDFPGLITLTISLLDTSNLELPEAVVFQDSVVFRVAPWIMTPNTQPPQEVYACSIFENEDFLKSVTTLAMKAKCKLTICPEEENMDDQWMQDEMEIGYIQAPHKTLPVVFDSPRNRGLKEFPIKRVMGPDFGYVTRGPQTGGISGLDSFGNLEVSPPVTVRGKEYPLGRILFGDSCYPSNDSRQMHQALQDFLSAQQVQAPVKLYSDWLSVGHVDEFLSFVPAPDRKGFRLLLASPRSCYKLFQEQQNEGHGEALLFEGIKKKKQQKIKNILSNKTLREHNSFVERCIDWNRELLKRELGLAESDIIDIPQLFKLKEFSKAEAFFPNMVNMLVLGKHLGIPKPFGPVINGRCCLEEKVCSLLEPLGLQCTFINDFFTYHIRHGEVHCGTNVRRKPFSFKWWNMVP
Sequence of Nuclear receptor coactivator 2 (Homo sapiens) (Q15596 whole entry, looked up, the tested form may be a part): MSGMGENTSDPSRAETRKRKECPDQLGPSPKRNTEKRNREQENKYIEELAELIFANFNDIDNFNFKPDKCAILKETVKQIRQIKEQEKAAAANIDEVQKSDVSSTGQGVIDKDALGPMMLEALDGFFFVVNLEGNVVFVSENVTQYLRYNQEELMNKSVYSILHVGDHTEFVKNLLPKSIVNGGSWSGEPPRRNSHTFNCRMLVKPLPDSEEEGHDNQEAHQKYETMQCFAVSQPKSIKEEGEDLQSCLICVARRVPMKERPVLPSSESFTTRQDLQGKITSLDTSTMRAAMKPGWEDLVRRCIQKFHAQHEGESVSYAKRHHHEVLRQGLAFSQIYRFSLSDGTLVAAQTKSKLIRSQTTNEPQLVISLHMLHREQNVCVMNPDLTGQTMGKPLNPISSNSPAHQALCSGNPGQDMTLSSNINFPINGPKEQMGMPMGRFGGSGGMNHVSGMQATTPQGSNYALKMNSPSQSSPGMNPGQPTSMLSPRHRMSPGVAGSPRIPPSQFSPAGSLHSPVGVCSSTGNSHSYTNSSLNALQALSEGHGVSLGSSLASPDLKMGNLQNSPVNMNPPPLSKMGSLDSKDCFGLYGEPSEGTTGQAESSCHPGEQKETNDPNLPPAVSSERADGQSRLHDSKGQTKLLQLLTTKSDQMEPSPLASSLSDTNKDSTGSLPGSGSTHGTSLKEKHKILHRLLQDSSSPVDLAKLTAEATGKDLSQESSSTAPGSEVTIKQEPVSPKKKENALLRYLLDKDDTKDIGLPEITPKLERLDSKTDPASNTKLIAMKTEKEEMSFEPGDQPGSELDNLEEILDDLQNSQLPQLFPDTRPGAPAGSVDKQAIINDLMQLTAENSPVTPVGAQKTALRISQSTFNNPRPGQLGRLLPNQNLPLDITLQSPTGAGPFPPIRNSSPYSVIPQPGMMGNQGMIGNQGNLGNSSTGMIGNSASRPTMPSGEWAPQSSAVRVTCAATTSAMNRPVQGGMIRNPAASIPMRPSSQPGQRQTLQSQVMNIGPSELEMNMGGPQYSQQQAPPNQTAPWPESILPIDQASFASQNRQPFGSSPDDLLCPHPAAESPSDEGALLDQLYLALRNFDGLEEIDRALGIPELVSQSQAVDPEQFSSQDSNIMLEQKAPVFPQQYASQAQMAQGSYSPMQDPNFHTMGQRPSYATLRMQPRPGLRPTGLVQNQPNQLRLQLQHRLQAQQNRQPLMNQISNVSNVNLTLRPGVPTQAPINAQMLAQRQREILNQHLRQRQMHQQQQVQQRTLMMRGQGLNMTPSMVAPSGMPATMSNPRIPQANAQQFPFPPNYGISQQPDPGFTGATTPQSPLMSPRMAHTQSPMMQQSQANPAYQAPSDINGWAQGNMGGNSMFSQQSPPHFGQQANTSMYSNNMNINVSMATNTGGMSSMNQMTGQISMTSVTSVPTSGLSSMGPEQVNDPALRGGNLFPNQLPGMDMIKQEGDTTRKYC
Sequence of Receptor-interacting serine/threonine-protein kinase 2 (Homo sapiens) (O43353 whole entry, looked up): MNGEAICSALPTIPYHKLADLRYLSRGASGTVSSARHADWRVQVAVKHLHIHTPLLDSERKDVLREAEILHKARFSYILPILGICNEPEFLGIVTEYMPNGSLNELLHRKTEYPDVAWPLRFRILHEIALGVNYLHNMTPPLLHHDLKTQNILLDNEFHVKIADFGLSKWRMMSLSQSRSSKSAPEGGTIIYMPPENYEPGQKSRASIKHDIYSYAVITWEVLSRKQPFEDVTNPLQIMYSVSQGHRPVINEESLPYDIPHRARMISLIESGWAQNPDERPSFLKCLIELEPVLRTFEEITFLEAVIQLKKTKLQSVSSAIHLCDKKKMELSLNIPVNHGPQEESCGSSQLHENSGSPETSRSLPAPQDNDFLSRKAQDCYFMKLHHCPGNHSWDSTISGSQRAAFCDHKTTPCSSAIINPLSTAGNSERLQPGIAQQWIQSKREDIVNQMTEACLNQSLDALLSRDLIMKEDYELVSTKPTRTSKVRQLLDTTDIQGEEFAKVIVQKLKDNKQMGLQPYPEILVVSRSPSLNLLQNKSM
Sequence of Nuclear receptor subfamily 5 group A member 2 (Homo sapiens) (O00482 whole entry, looked up): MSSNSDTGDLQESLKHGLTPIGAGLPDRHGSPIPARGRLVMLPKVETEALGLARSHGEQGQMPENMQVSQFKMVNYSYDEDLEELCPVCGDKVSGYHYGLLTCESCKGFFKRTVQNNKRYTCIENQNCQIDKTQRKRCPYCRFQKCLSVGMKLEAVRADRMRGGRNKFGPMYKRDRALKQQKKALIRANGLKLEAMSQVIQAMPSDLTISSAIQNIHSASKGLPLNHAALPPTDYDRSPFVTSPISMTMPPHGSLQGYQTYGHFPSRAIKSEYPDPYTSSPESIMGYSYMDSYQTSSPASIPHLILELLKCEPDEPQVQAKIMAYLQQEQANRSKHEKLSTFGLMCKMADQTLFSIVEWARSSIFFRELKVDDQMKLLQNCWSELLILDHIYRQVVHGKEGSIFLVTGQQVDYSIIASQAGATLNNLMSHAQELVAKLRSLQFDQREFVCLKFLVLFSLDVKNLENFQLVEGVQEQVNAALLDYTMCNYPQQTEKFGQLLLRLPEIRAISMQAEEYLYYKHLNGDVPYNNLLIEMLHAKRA
Sequence of Insulin-degrading enzyme (Homo sapiens) (P14735 whole entry, looked up): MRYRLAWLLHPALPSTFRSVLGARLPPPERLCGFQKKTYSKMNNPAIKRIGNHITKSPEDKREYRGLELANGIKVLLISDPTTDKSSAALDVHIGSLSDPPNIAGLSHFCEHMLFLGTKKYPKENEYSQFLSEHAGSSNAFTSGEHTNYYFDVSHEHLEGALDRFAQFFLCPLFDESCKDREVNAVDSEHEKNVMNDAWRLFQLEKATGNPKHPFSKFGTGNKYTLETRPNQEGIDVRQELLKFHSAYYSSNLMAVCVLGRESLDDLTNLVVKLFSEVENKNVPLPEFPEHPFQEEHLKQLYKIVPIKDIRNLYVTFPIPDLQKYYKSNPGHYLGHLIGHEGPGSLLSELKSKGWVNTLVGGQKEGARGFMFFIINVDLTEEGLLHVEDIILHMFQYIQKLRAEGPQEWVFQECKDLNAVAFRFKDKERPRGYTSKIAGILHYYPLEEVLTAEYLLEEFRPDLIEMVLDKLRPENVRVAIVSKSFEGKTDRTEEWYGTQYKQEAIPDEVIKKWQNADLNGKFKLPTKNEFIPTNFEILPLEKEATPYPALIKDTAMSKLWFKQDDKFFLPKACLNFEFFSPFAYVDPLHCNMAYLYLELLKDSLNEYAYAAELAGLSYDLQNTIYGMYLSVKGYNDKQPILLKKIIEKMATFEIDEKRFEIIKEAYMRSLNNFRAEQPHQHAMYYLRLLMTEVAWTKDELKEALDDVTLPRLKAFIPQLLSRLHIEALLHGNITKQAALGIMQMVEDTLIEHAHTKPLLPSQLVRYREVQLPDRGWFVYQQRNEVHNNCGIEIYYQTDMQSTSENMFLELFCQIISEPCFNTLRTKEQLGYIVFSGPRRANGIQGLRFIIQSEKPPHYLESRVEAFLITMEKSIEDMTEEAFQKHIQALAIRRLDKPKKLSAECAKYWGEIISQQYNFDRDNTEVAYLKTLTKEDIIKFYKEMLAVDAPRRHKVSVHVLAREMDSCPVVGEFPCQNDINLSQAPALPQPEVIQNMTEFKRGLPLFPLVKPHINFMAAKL

Regarding `COc1cc(/C=C(\C#N)c2nc3c(s2)CC(C)CC3)ccc1O` (stereo not drawn), the inhibition was 161% (active) in assay [1]; 11.3% in assay [2]; 7.82% in assay [3]; 17% in [4]; 0.65% in assay [5]; 29.5% (active) in [6]. In [7], the inhibition was 39.6% (active).
Regarding `CCOc1ccc(NS(=O)(=O)c2ccc(C(=O)NCC(c3ccccc3OC)N3CCCC3)cc2)cc1` (stereo not drawn), the inhibition in assay [8] is 45.4% (active).
Consider `Cc1ccc(/C=N/NC(=O)c2cc3ccccc3cc2O)o1`, for which the inhibition is 9.89% in assay [8] and 38.8% (active) in [9].
Regarding `c1ccc2c(C[n+]3csc4ccccc43)cccc2c1`, the inhibition in assay [10] was 61.3% (active).
As for `CC(C)c1ccc(NC(=S)NNc2ccc(Cl)c(C(=O)O)c2)cc1`, the inhibition was 11.9% in [8] and 19.4% in assay [11].
Take `CCC(=O)Nc1sc(C(=O)Nc2ccccc2)c(C)c1C(=O)OC`: in [8], the inhibition is 4.86%. Moreover, the activation was 9.78% in assay [12] and 0.28% in assay [13].
For `CCCCNC(=O)Nc1c(C)cc(SC#N)cc1C`, the inhibition in [10] was 35.6% (active).
Same read-out and setting: to `CC(=O)Oc1cccc(N2C(=O)CC(Nc3ccc(N4CCOCC4)cc3)C2=O)c1` (stereo not drawn) belongs -1.36%; to `O=C(CN1CCCCCC1)Nc1ccc(Br)cc1Br`, 3.01%.
The same measure, in the same setting: to `CCCCNC(=O)C1(c2ccc(OC)cc2)CCOCC1` belongs 8.6%.
Take `O=C(/C=C/c1cccs1)c1cc(Cl)ccc1OC(=O)N1CCOCC1`: the inhibition in [8] was 47.8% (active); in assay [14] it was 20.3%; in assay [15], -4.35%.
As to `C=CCN(C(=O)Nc1ccc2oc(C)nc2c1)c1ccccc1`, the inhibition in assay [10] was -3.81%.
Still for that read-out and setting: the same measure for `Cc1ccn2cc(-c3nonc3C)cc2c1`: 6.98%.
Regarding `Cc1cc(/C=N/Nc2ccc([N+](=O)[O-])cn2)c(C)n1-c1cccc(C(=O)O)c1`, the inhibition in assay [8] is 11.7%; in [9] it was 30.7%; in assay [11] it was 74.5% (active).
Take `Cc1nc2ccc(NC(=O)C(F)(F)F)cc2o1`: the inhibition in [10] is 4.72%.
On to `CNC(=S)NNC(=O)c1oc2nc(-c3ccccc3)cc(-c3ccco3)c2c1N`, for which the inhibition was 2% in [10]; 11.5% in assay [9]; -11.2% in assay [16]; 30.5% (active) in assay [17]; 17.5% in assay [11].
As to `CCc1nnc(SCc2cccc(F)c2)nc1CC`, in [10], the inhibition was -0.68%.
Consider `Cc1nn(-c2ccccc2)c(C)c1NC(=O)COc1ccc(Cl)cc1Cl`, for which the values for the inhibition in assay [10], in [14] and in assay [15] were 5.05%, -8.62% and 16.2%, respectively.
As for `CN1C(=O)c2cccc3c(N)ccc(c23)C1=O`, the inhibition in assay [10] was 17.1% (active); in assay [11], 31.5% (active).
`CCC(C)Cn1c(O)cc2nn(-c3nc4ccccc4s3)c(=O)c-2c1C` (stereo not drawn): the inhibition was 20.9% in assay [8]; 59.6% (active) in assay [9]; 86.8% (active) in assay [14]; 94.8% (active) in [15]; 54.4% (active) in [11].
With `CC(C)n1cnc2c(NCc3ccccc3)cc(OCC3CCN(C)CC3)cc21`, the inhibition in assay [10] was -10.7%.
Take `COc1cc(C(=O)NCc2ccc3c(c2)cc(C)n3C)cc(OC)c1OC`: the inhibition in assay [10] is 1.97%.
For the compound `CCc1ccccc1NC(=S)Nc1cc(OC)c(NC(=O)C(C)C)cc1OC`, the figures for the inhibition in assay [10] and in [11] were 1.96% and -9.17%, respectively.
Take `O=C(Cn1c(=O)sc2ccccc21)Nc1nc2c(s1)CCCC2`: the values for the inhibition in assay [18], in [19] and in assay [20] were 2.31%, 4.07% (active) and 3.15%, respectively.
Take `COc1ccccc1CNC(=O)C1CCN(c2nc3ccccc3o2)CC1`: in assay [10], the inhibition was 5.44%.
As for `O=C(NCC1CCCO1)c1cc2c([nH]c3ccccc32)c(-c2ccc(F)cc2)n1` (stereo not drawn), the inhibition is 64.8% (active) in [10]; 50.5% (active) in assay [21]; 41.6% (active) in assay [22]; 50.1% (active) in [23]; 27.2% in assay [24].
As to `COc1ccc(C2NC(=S)NC3=C2CCc2ccccc23)cc1OC` (stereo not drawn), the inhibition in assay [10] was 22.5% (active).
Regarding `COc1cccc(NC(=O)C2c3cc(OC)c(OC)cc3C(=O)N(C)C2c2cccnc2)c1` (stereo not drawn), the inhibition in assay [10] is 8.92%.
Same read-out and setting: the same measure for `CC(C)C(NC(=O)c1ccc(Cl)cc1)C(=O)O` (stereo not drawn): -6.12%; for `COC(=O)c1ccc(NC(=O)CSc2nncc3ccc(OC)c(OC)c23)cc1`: 0.13%.
Take `CCOC(=O)N1CCC(c2cc(=O)n(-c3ccccc3)[nH]2)CC1`: the inhibition in assay [10] was -0.34%.
On the same count and under the same terms, the same measure for `Cc1ccc(C(=O)CSc2nc3ccccc3c(=O)n2N)o1`: 1.81%.
Consider `Cc1nn(C)cc1N1C(=O)c2cccc3c(N)ccc(c23)C1=O`, for which the inhibition in assay [10] is 36.2% (active); in assay [6], 24% (active); in assay [7], 26.6% (active); in assay [16], 52.9% (active); in assay [17], 33.9% (active); in assay [11], 40.4% (active).
On to `COc1cccc2c(C)c(C(=O)O)[nH]c12`, for which the inhibition in assay [8] was 33% (active); in assay [11], 34.5% (active).
Take `COc1cc(SC#N)ccc1N=Cc1c(C)[nH]n(-c2ccc(C)cc2)c1=O`: the inhibition in [10] was 29.7% (active).
